From PubChem
An excerpt weighted towards active compounds, which were near 12% of everything screened.
HP1b chromo inh: blocks HP1-beta chromodomain binding to methylated histone tails | P83916 | AlphaScreen HP1-beta / biotin-H3K9me3 peptide binding | Potency, µM (doses to about 114 µM), for the others: top-dose activity change, negative = inhibition, usual class: inhibitors | 390,000 tested, 0.56% active | AID 540317; note: nearly all actives have a fitted effect of over 70% in size
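Compound inhibition of the preformed complex between 50 nM HP1-beta and 50 nM biotinylated H3K9me3 peptide was read by AlphaScreen. Buffer was PBS pH 7.4 with 0.01% Tween-20. Incubations ran 30 min at room temperature, with 10 ug/mL donor/acceptor beads.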
BAZ2B block: blocks human BAZ2B; Q9UIF8; AlphaScreen BAZ2B-H3K14Ac peptide displacement; Potency, µM (highest dose often 114 µM), for inactives: at the top dose activity change, negative = inhibition, usual class: inhibitors; 360,000 tested, 4.4% active; note: % is set by controls: 0 for no effect and ±100 for the full control effect; nearly all actives have a fitted effect of over 60% in size
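AlphaScreen luminescence quantifies BAZ2B engagement of H3K14Ac peptide; the protein and biotinylated peptide are both at 50 nM final, buffer PBS pH 7.4 with 0.01% Tween-20, all steps at room temperature.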
L3MBTL1 inh-1: inhibitors of human L3MBTL1; 230,000 tested, 0.66% active; Q9Y468; AID 485360; Potency, µM (highest dose often 57.1 µM), inactives show top-dose activity, negative = inhibition, actives largely listed as inhibitors; AlphaScreen L3MBTL1–H3K9me1 peptide binding; note: % is set by controls: 0 for no effect and ±100 for the full control effect; nearly all actives have a fitted effect of over 60% in size
Target sequence (Q9Y468 whole entry, looked up): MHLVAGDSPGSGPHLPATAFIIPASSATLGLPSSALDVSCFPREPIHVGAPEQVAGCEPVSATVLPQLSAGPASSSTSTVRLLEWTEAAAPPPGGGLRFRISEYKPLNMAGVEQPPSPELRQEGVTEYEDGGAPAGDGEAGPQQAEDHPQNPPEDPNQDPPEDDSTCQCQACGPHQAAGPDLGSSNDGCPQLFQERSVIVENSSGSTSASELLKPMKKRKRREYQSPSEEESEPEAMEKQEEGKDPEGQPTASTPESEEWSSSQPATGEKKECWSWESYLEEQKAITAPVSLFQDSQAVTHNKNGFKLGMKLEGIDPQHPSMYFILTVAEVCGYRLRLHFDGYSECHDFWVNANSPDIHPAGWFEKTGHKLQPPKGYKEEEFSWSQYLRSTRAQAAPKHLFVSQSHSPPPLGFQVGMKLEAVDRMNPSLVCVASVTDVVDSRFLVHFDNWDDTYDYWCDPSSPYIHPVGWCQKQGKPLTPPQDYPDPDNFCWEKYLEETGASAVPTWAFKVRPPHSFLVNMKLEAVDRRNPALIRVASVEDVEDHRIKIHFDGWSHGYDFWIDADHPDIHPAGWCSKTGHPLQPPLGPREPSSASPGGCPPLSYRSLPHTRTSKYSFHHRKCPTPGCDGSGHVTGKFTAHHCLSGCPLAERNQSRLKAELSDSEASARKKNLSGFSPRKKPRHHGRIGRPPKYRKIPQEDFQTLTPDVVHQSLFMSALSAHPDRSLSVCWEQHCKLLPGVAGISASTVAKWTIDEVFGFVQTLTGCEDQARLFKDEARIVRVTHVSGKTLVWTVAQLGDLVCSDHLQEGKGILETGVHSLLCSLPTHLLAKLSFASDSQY
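L3MBTL1 50 nM + b-AHA-H3(1-15)K9me1 75 nM, 30 min RT; compound added, 30 min RT; streptavidin donor/Ni-chelate acceptor beads 10 ug/mL each final, 30 min RT dark; AlphaScreen read.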
Sfp PPTase inh: inhibitors of Bacillus subtilis Sfp phosphopantetheinyl transferase; Potency, µM, without a hit: largest response in the series, negative = inhibition, actives largely listed as inhibitors; Q9F4F7; 310,000 tested, 3.5% active; Biochemical Sfp PPTase activity, qHTS;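 note: the enzyme is Sfp with the accession as filed and its product quenches rhodamine fluorescence; 0% = enzyme reaction without inhibitor and -100% = no enzyme wells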
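Fluorescence-quenching assay with 15 nM Sfp, 5 uM rhodamine-CoA and 12.5 uM BHQ-2-labelled ybbR peptide in pH 7.6 Hepes/MgCl2 buffer. Enzyme was pre-incubated with compound for 15 min at room temperature. Rate was taken from the 30-min fluorescence change (525/598 nm).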
JMJD2A Tudor inh: blocks the human JMJD2A Tudor domain. O75164. AlphaScreen JMJD2A-Tudor / H3K4me3 peptide binding. Potency, µM (highest dose often 114 µM), for the others: at the top dose activity change, negative = inhibition, usual class: inhibitors. 390,000 tested, 4.4% active; note: % is set by controls: 0 for no effect and ±100 for the full control effect; nearly all actives have a fitted effect of over 50% in size
G9a block: G9a (human) methyltransferase inhibition; Q96KQ7; G9a H3K9 monomethylation, AlphaScreen, 2 h; Potency, µM (series often up to 102 µM), for inactives: at the top dose activity, negative = inhibition, most hits filed as inhibitors; 350,000 tested, 8.8% active; note: % is set by controls: 0 for no effect and ±100 for the full control effect; nearly all actives have a fitted effect of over 75% in size
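Readings reflect AlphaScreen signal from monomethyl-H3K9 antibody detection. HMT at 20 nM; substrate b-H3K9 500 nM; cofactor SAM 20 uM; 2 h RT reaction; compounds tested as titrations in qHTS with 15 min preincubation.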
L3MBTL1 inh-2: validation of human L3MBTL1 methyl-lysine binding inhibitors; L3MBTL1 methyl-lysine binding inhibition, biochemical qHTS; shares compounds with L3MBTL1 inh-1; 500 tested, 91% active; Potency, µM, usual class: inhibitors; AID 540279; note: nearly all actives have a fitted effect of over 70% in size
L3MBTL1 ctr: AlphaScreen signal inhibition, L3MBTL1 hit counter-screen; shares compounds with L3MBTL1 inh-1; AlphaScreen counterscreen, signal inhibition; Potency, µM (series often up to 57.1 µM), inactives show at the top dose activity change, negative = inhibition, most hits filed as inhibitors; 500 tested, under 10 active; AID 602224; note: 0% is about no effect
* hit, by the source's call; ? = inconclusive; / = not tested or not shown; [ ] = remark or other dose. Calls come from the whole dose curve; as a rule, active = well fitted curve in the direction sought with a large enough effect; inconclusive = small, poorly fitted or top-dose-only effect, or another doubt; inactive = no such curve, though single readings can be large; an effect the other way counts as inactive or inconclusive. Potency is the fitted concentration of half-maximal effect.

SMILES | HP1b chromo inh | BAZ2B block | L3MBTL1 inh-1 | Sfp PPTase inh | JMJD2A Tudor inh | G9a block | L3MBTL1 inh-2 | L3MBTL1 ctr
CCOC(=O)CNC(=O)N1CCCC(C(=O)c2cccc(Cl)c2)C1 (stereo not given) | 60% | -14% | -4% | 16% | -9% | 28% | / | /
COCCCNC(=O)C1CCC(CNS(=O)(=O)c2ccc3c(c2)CC(C)N3C(=O)C2CC2)CC1 (stereo not given) | 40% | -2% | / | 11% | -7% | 42% | / | /
O=C(Nc1ccc2nc(-c3ccco3)c(-c3ccco3)nc2c1)N1CCN(c2ccccn2)CC1 | 25µM* | ? | 3.2µM* | 20µM* | ? | 2.5µM* | 3* | -1%
Cc1nc2c(C(=O)NCCc3ccc(Cl)cc3)cnn2c(C)c1Cc1ccc(F)cc1 | 27% | 7% | / | / | -24% | 3%[59 µM] | / | /
CC(C)(C)C1CCc2c(sc(NC(=O)c3ccccc3F)c2C(=O)NCc2ccco2)C1 (stereo not given) | 25% | 3% | / | / | 10% | 7%[59 µM] | / | /
CN(c1ccccc1)c1ccc(/C=C(\CCC(=O)O)c2nc3ccccc3s2)cc1[N+](=O)[O-] | ? | 11µM* | 28µM* | 7% | 45µM* | ? | 24* | ?
CC(=O)c1ccc(NC(=O)CSc2nnc(-c3ccco3)c(-c3ccco3)n2)cc1 | 32µM* | 45µM* | 25µM* | 8.9µM* | 22µM* | / | 15* | ?
COc1cc(/C=C2\SC(=Nc3ccc(Cl)c(C(=O)O)c3)NC2=O)c(Br)c(Br)c1O | ? | 45µM* | 32µM* | 8% | 79µM* | 32µM* | 3* | ?
COc1ccc(OC)c(C2=Nn3c(nnc3-c3cc(OC)ccc3OC)SC2)c1 | / | / | / | 3% | ? | / | / | /
Cc1nc(N)sc1-c1csc(Nc2cccc(C(=O)O)c2)n1 | -1% | 50µM* | 22µM* | -26% | ? | 45µM* | 21* | 4%
Cn1cnnc1SCC(=O)Nc1ncc([N+](=O)[O-])s1 | ? | / | 28µM* | / | 28µM* | / | 1.7* | 0%
Cc1ccc2nc(NC(=O)C3CCN(S(=O)(=O)c4cc([N+](=O)[O-])ccc4Cl)CC3)sc2c1 | ? | 35µM* | 10µM* | -3% | 40µM* | ? | 9.5* | -16%
COc1ccc(CN2CCN(CCCc3ccccc3)C(CCO)C2)c(OC)c1 (stereo not given) | 16% | 0% | 1% | -1% | -23% | 12% | / | /
COC(=O)c1ccccc1NC(=O)c1ccc(F)cc1F | / | / | / | / | -3% | / | / | /
CCn1cc(CNC(=O)C2CCC(=O)N(Cc3ccc(Cl)cc3)C2)cn1 (stereo not given) | 18% | -2% | / | 13% | -6% | 0%[0.0925 µM] | / | /
COc1ccc2c(c1)c(=O)oc1c(C)c(OCc3cc(C(=O)O)oc3C)ccc12 | ? | ? | 35µM* | -5% | 28µM* | ? | 11* | 4%
O=C(Nc1cccc(NC(=O)c2ccccc2Cl)c1)c1ccc([N+](=O)[O-])o1 | 26% | -30% | / | 8% | -19% | 5%[59 µM] | / | /
COc1ccc2nc(-c3cccc(F)c3)sc2c1 | / | / | / | / | 14% | / | / | /
COC(=O)CCC(C)C1CCC2C3C(O)C[C@@H]4CC(O)CC[C@@]4(C)C3CC(O)[C@]12C (stereo not given in full) | / | / | / | -12% | / | / | / | /
CN(C)c1ncc2nc(-c3cc(F)cc(F)c3)c(=O)n(-c3ccccc3)c2n1 | / | / | / | 15% | / | 9%[0.501 µM] | / | /
COc1cc2c(cc1OC)CN(Cc1nc3ccsc3c(=O)[nH]1)CC2 | 37% | 40µM* | 25µM* | -36% | ? | ? | 21* | -3%
O=C(O)/C=C\C(=O)Nc1ccc(N2CCN(c3ccc(Cl)c(Cl)c3)CC2)cc1 | ? | 32µM* | 25µM* | -21% | 40µM* | 32µM* | 13* | ?
C=CCNC(=O)C1CCC(=O)N1S(=O)(=O)c1ccc(C)cc1 (stereo not given) | 22% | 5% | 4% | -9% | -5% | -17% | / | /
O=C(/C=C/c1ccco1)NC(=S)Nc1cccc([N+](=O)[O-])c1 | -9% | ? | 35µM* | 32µM* | ? | -42%[59 µM] | 24* | -1%
O=C(CSc1nnc(-c2ccco2)o1)c1ccc[nH]1 | 6% | 45µM* | 28µM* | ? | -26% | 40µM* | 19* | 1%
SMILES | HP1b chromo inh | BAZ2B block | L3MBTL1 inh-1 | Sfp PPTase inh | JMJD2A Tudor inh | G9a block | L3MBTL1 inh-2 | L3MBTL1 ctr
Cn1c(=S)[nH]c2cc(C(=O)N3CCN(Cc4cccs4)CC3)ccc2c1=O | 57% | / | / | / | -10% | / | / | /
CCCCC(c1nnnn1CS(=O)(=O)c1ccc(C)cc1)N1CCN(c2ccccc2)CC1 (stereo not given) | 6% | -1% | ? | 20% | ? | ? | / | /
CCOc1ccc(S(=O)(=O)Nc2ccc3c(c2)OCO3)cc1 | -14% | 3% | / | 9% | -6% | ? | / | /
NC(=O)c1ccc(NC(=O)COC(=O)/C=C/c2ccc(Br)o2)cc1 | ? | / | 14µM* | / | 20µM* | / | 6.7* | -4%
CSCCC(NS(=O)(=O)c1ccc(C)c(C(=O)O)c1)C(=O)O (stereo not given) | 27% | -16% | 8.9µM* | -1% | -5% | ? | ? | -5%
O=C(O)/C=C/C(=O)Nc1cccnc1 | 49% | -25% | 7% | 11% | 3% | -13%[59 µM] | / | /
CC(=O)Oc1ccc2c(=O)c(Oc3ccccc3)coc2c1OC(C)=O | -12% | 50µM* | 14µM* | ? | ? | 8.9µM* | 9.5* | 9%
O=C(Cc1ccccc1I)Nc1ccccc1 | / | / | / | 26% | / | / | / | /
Cc1c(N2C(=O)c3ccc4c5c(ccc(c35)C2=O)CC4)c(=O)n(-c2ccccc2)n1C | ? | 56µM* | 13µM* | -4% | ? | 50µM* | 6* | 1%
Cc1ccc(/C=C2\SC(N3CCN(C(c4ccccc4)c4ccccc4)CC3)=NC2=O)o1 | -20% | ? | 14µM* | 4µM* | ? | 4.5µM* | 15* | -2%
Cc1ccc(F)c(C2C3C=CCC(C)C3C(=O)N2Cc2ccccc2)c1 (stereo not given) | 44% | / | / | -14% | 19% | / | / | /
O=C(Cc1ccccc1)Nc1ccc(N2CCOCC2)cc1 | 87% | -11% | 2% | 19% | -9% | -2% | / | /
O=C1NC(=O)/C(=C/c2ccc(-c3cc(C(=O)O)ccc3Cl)o2)S1 | 15% | -12% | 7.1µM* | 32µM* | -19% | / | 8.4* | -6%
Cc1cc(SC2CCOC2=O)nc2ccccc12 (stereo not given) | 38% | 4% | -20% | -9% | -5% | ? | / | /
